Data on 13 compounds can be found in PubChem BioAssay (NCI).

The panel holds about 83,000 compounds, 20% with a hit somewhere; the sample as a whole holds those more often.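 Single-dose data. Exposure time 48 hours. Values below 10 considered active.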 Values without a mark were called inactive. Activity calls are given as the source filed them.

In this assay the test system is MCF7 breast. The experiment in a line: NCI-60 one-dose screen, 48 h (100 = growth as untreated, 0 = no growth, -100 = all killed). The note with it: 10 µM unless noted.
Consider `N#C/C(=C\c1ccc(-c2ccc(Cl)cc2)o1)C(=O)Nc1ncc(Cc2ccc(Br)cc2)s1`, for which the growth is 30.5%.

With `O=C(COc1ccc(/C=C2\C(=O)Nc3ccc(Cl)cc32)cc1)Nc1ccc(Cl)cc1`, the growth is 56.3%.

On to `CC(O)c1cccc(/C(N)=N/C(N)=N/c2nc3ccccc3s2)c1` (stereo not drawn), for which the growth is 90.5%.

As to `O=C(CN1CCN(c2cc(=O)[nH]c3ccc(F)cc23)CC1)N(c1ccccc1)c1ccccc1`, the growth was 96.7%.

For `Cn1c(SCC(=O)c2ccc(Br)cc2)nc2ccccc2c1=O`, the growth was 51.7%.

For the compound `NC(N)=NS(=O)(=O)c1ccc(N=Nc2c(N)nn(-c3ccc([N+](=O)[O-])cc3[N+](=O)[O-])c2N)cc1`, the growth was 96.2%.

With `Cc1cc2nc3c4cc(C#N)ccc4n(CCN(C)C)c3nc2cc1C`, the growth is 2.34% (active).

Consider `O=C(CCCCCCN1CC(=O)N2[C@@H](c3cccs3)c3[nH]c4ccccc4c3C[C@H]2C1=O)NO`, for which the growth is 52.1%.

Consider `O=C(CSc1nc2ccccc2c(=O)n1CCc1ccccc1)Nc1ccc(S(=O)(=O)Nc2ccc(Cl)nn2)cc1`, for which the growth was 79.7%.

On to `CC1=C(C)C(=O)C(Nc2ccc(C)c(C)c2)=C(Br)C1=O`, for which the growth was 64.2%.

With `COc1cc(/C=C2/C(=O)Nc3ccc(Cl)cc32)ccc1OCc1ccc(Cl)cc1`, the growth was 49%.

As to `Cc1ccc2c(n1)C(=O)C(Cl)=C(Nc1ccc(C(C)C)cc1)C2=O`, the growth is -56.3% (active).

As to `CN1CCN(c2ccc(Nc3nc(NCCNS(=O)(=O)c4ccccc4)c4sccc4n3)cc2)CC1`, the growth is 92.1%.
